Measured values: PubChem BioAssay (EPA / NIEHS)
Results filed as inconclusive are left out. The source made the active and inactive calls. Rule for the calls, unless noted: active = hit-call score of the fitted dose curve at least 0.9, where 1 is the maximum; inactive = score below 0.9.

Assays:
[1] = IUF_NPC4_neurite_area_120hr: Leibniz Research Institute for Environmental Medicine (IUF) 120-hour Neuronal Morphology Assay for Neurite Area (NPC4) (AID 2284305; active = hit-call score of the fitted dose curve at least 0.9, where 1 is the maximum)
Procedure, shortened: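 hNPC spheres on PDL/laminin, N2 medium, 37C/5% CO2; dosed day 0, half-medium refresh day 3; fixed 120 h; TUBB3/Hoechst ICC, high-content imaging; neurite area = mean pixels per neuron (nuclei excluded); DMSO baseline, max 0.1%.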

[2] = IUF_NPC2-5_cytotoxicity_72hr: Cytotoxicity Assessment at 72 hours in the Leibniz Research Institute for Environmental Medicine (IUF) Neural Progenitor Cell Migration and Differentiation Assay for Cytotoxicity (NPC2-5) (AID 2284306; active = hit-call score of the fitted dose curve at least 0.9, where 1 is the maximum;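 note: LDH release into supernatant measured by resorufin fluorescence marking membrane damage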)
Procedure, shortened: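 hNPC spheres (0.3 mm), PDL/laminin, DMEM/F12 3:1 + 1% N2; cpd from d0, 7 concs + SC, DMSO max 0.1%; half-medium refresh d3. Readout: supernatant LDH via resorufin fluorescence (RFU), 72 h; gain-of-signal fit.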

[3] = IUF_NPC2-5_cytotoxicity_120hr: Cytotoxicity Assessment at 120 hours in the Leibniz Research Institute for Environmental Medicine (IUF) Neural Progenitor Cell Migration and Differentiation Assay (NPC2-5) (AID 2284307; active = hit-call score of the fitted dose curve at least 0.9, where 1 is the maximum)
Procedure, shortened: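 Human fetal (GW 16-19) neural progenitor spheres (0.3 mm) plated on poly-D-lysine/laminin in N2 differentiation medium, exposed 120 h with half-medium renewal at day 3; 7 concentrations plus solvent control, DMSO ≤0.1%. LDH release in supernatant read by resorufin fluorescence.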

[4] = IUF_NPC2-5_cell_number_120hr: Cell Number Assessment at 120 hours in the Leibniz Research Institute for Environmental Medicine (IUF) Neural Progenitor Cell Migration and Differentiation Assay (NPC2-5) (AID 2284308);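 note: count of Hoechst-stained nuclei in migration zone around plated human neural progenitor spheres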
Procedure, shortened: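 Human fetal neural progenitor spheres (0.3 mm) plated on poly-D-lysine/laminin in N2 differentiation medium, exposed five days across 7 concentrations with half-medium refresh at day 3. Hoechst-positive nuclei counted in migration area at 120 h, relative to DMSO.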

[5] = IUF_NPC2-5_viability_120hr: Viability Assessment at 120 hours in the Leibniz Research Institute for Environmental Medicine (IUF) Neural Progenitor Cell Migration and Differentiation Assay (NPC2-5) (AID 2284312)
Procedure, shortened: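 Human fetal neural progenitor spheres (0.3 mm) plated on poly-D-lysine/laminin in N2 differentiation medium, exposed 120 h with half-medium refresh at day 3. Viability by alamar blue resazurin fluorescence; 7 concentrations, DMSO max 0.1%.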

[6] = CCTE_Mundy_HCI_iCellGluta_NOG_NeuriteLength: CCTE's Neurite Outgrowth Assay in iCellGluta cells for Neurite Length, Mundy Lab (AID 2284318; active = hit-call score of the fitted dose curve at least 0.9, where 1 is the maximum)
Procedure, shortened: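 Automated high-content imaging of betaIII-tubulin (Alexa Fluor-488) and Hoechst-stained cells gave neurite length, normalized to the DMSO baseline.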

[7] = IUF_NPC1_cytotoxicity_72hr: Cytotoxicity Assessment at 72 hours in the Leibniz Research Institute for Environmental Medicine (IUF) Neural Progenitor Cell Proliferation Assay (NPC1) (AID 2284332; active = hit-call score of the fitted dose curve at least 0.9, where 1 is the maximum;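 note: rising LDH signal means more cytotoxicity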)
Procedure, shortened: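 LDH in supernatant, resazurin→resorufin fluorescence (RFU), 72 h exposure, no re-dosing. Cells: primary hNPC spheres, one per well, EGF+FGF medium, 37C/5% CO2, pH 7.2-7.6. Fit: positive direction vs baseline and dynamic range.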

[8] = CEETOX_H295R_11DCORT_noMTC: CeeTox H295R High-throughput Steroidogenesis Assay for 11-Deoxycortisol (11DCORT), maximum tolerated concentration (MTC) filtered results only (AID 2283911); details: actives raise or lower the signal
Procedure, shortened: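 H295R cells were prestimulated 48 h with 10 uM forskolin, then exposed 48 h to chemical (0.1% DMSO final). 11-Deoxycortisol in the medium was measured by MTBE extraction and HPLC-MS/MS, with bidirectional fitting versus DMSO and no MTC filtering of concentrations.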

[9] = CEETOX_H295R_OHPREG_noMTC: CeeTox H295R High-throughput Steroidogenesis Assay for OH-Pregnenolone (OHPREG), maximum tolerated concentration (MTC) filtered results only (AID 2283912); details: actives raise or lower the signal
Procedure, shortened: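 H295R; 10 uM forskolin 48 h pre-stim; test cpd in DMSO (0.1% final) 48 h; media MTBE-extracted, HPLC-MS/MS for OH-pregnenolone; bidirectional fit vs DMSO; no MTC (MTT) filtering.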

[10] = CEETOX_H295R_OHPROG_noMTC: CeeTox H295R High-throughput Steroidogenesis Assay for OH-Progesterone (OHPROG), maximum tolerated concentration (MTC) filtered results only (AID 2283914); details: actives raise or lower the signal
Procedure, shortened: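 Medium hormone measured by reverse-phase C18 HPLC with positive electrospray MS/MS after MTBE liquid-liquid extraction. Cells had 48 h forskolin (10 uM) prestimulation, then 48 h chemical dosing. Gain or loss of signal fitted relative to DMSO baseline.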

[11] = CEETOX_H295R_CORTISOL_noMTC: CeeTox H295R High-throughput Steroidogenesis Assay for Cortisol, maximum tolerated concentration (MTC) filtered results only (AID 2283916); details: actives raise or lower the signal
Procedure, shortened: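 H295R human adrenal cells prestimulated 48 h with 10 uM forskolin, then exposed 48 h to chemical in 0.1% DMSO; cortisol in medium quantified by HPLC-MS/MS; bidirectional fit vs DMSO baseline, concentrations not MTT-filtered for MTC.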

[12] = CEETOX_H295R_CORTIC_noMTC: CeeTox H295R High-throughput Steroidogenesis Assay for Corticosterone (CORTIC), maximum tolerated concentration (MTC) filtered results only (AID 2283917); details: actives raise or lower the signal
Procedure, shortened: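 Corticosterone secreted into the medium was measured by reverse-phase C18 HPLC with tandem MS after MTBE extraction. Cells (H295R) had 48 h forskolin (10 uM) stimulation before 48 h chemical exposure; gain or loss of signal was fitted relative to DMSO.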

[13] = CEETOX_H295R_DOC_noMTC: CeeTox H295R High-throughput Steroidogenesis Assay for DOC, maximum tolerated concentration (MTC) filtered results only (AID 2283918); details: actives raise or lower the signal
Procedure, shortened: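 H295R cells prestimulated 48 h with 10 uM forskolin, then exposed 48 h to chemical in 0.1% DMSO. 11-Deoxycorticosterone in medium measured by MTBE extraction and HPLC-MS/MS; bidirectional fit vs DMSO, no MTC filter.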

[14] = CEETOX_H295R_PROG_noMTC: CeeTox H295R High-throughput Steroidogenesis Assay for Progesterone (PROG), maximum tolerated concentration (MTC) filtered results only (AID 2283920); details: actives raise or lower the signal
Procedure, shortened: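 Readout: medium progesterone by MTBE extraction, reverse-phase C18 HPLC, ESI-positive MS/MS. Human H295R cells, 10 uM forskolin pretreatment 48 h, chemical 48 h in 0.1% DMSO. Gain or loss fitted against DMSO baseline.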

Measured: outcome

CN(C)CCC(c1ccc(Cl)cc1)c1ccccn1 (centres undefined)
inactive: [1] | [2] | [3] | [4] | [5] | [6] | [7]

O=C(O)c1ccccc1C(=O)O
inactive: [8] | [9] | [10] | [11] | [12] | [13] | [14]
